Many of the other results were omitted from the sample, so hits are more common in it than they were.
PKM2 inh = PKM2 (human) enzyme inhibition; Potency, µM (series often up to 57.5 µM), for inactives: at the top dose activity change, negative = inhibition, usual class: inhibitors; purified PKM2, ATP generation, Kinase-Glo luminescence; 260,000 tested, 0.058% active; active means well fitted inhibition curve with a large enough effect; further: nearly all actives have a fitted effect of over 60% in size
Target sequence (P14618 whole entry, looked up): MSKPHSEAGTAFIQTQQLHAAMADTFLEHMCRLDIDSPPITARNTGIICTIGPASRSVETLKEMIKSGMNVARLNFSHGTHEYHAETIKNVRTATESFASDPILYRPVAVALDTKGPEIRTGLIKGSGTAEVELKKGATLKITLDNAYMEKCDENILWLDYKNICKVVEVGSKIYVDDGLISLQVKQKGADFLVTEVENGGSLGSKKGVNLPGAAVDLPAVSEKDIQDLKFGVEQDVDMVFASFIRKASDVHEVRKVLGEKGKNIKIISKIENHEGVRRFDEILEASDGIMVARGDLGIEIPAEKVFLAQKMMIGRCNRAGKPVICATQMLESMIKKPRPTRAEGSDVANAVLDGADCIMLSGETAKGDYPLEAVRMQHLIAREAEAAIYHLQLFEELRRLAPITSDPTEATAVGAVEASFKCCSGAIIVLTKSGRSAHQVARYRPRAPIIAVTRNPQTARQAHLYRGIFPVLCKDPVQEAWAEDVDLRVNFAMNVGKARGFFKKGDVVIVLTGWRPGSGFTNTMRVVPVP
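Coupled luciferase luminescence (Kinase-Glo) detects ATP generated from 0.1 mM ADP and 0.5 mM PEP in imidazole buffer pH 7.2 with KCl, MgCl2; 1 h at room temperature. Enzyme at intermediate activity; normalized to uninhibited and no-enzyme controls.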
* hit, by the source's call. Potency means the concentration at half of the fitted maximal effect.

SMILES	PKM2 inh
S=P(Nn1cnnc1)(c1ccc(Br)cc1)c1ccc(Br)cc1	76.1%
CN(C)C(=S)SSC(=S)N(C)C	14.1µM*
CCC(C)C1(CC)C(=O)NC(=O)N=C1N (stereo unspecified)	-10.3%
O=C1C2CCN(CC2)[C@@H]1Cc1ccc2ccccc2c1O	41.8%
CSc1nc2ccccc2n1C(=O)Oc1ccccc1	31.9%
O=C1NC(=O)N(CCC2=CCCCC2)C(=O)/C1=C/c1cccs1	52.3%
CN(C)C(=O)Oc1ccc(OCc2nc3ccccc3[nH]2)cc1	11.2µM*
CC(=O)Nc1ccc(N(C(=O)Cn2nnc3ccccc32)C(C(=O)NC2CCCC2)c2ccc(O)c(O)c2)cc1 (stereo unspecified)	44.1%
O=C(Nc1cccnc1)C1CCN(S(=O)(=O)c2cccs2)CC1	38.4%
CCn1ccnc1CN1CCCC(C(=O)c2cc(C)c(OC)c(C)c2)C1 (stereo unspecified)	30.7%

Compound activity (PubChem BioAssay)
